Reference: PubChem BioAssay (Tox21)
A number with no mark means an inactive call. Inconclusive results are not listed. Where a call stands in place of a potency, no number is given. Calls of active or inactive are those of the source. Unless noted, calls follow the shape of the dose curve; as a rule, active = well fitted curve in the direction sought with a large enough effect in the repeat runs; inconclusive = weak or mixed curves; inactive = no such curve, though single readings can be large; an effect the other way counts as inactive or inconclusive.

How the values were obtained:
[1] = target: Estrogen receptor beta (Homo sapiens) (UniProt Q92731); experiment: qHTS assay to identify small molecule antagonists of the estrogen receptor beta (ER-beta) signaling pathway (AID 1259378; active = well fitted inhibition curve with a large enough effect in the signal ratio in the repeat runs, not every such curve was filed as active; the % refers to the signal ratio; also: potency is read from the fitted curve at half-maximal effect)
Estrogen receptor beta (Homo sapiens), sequence (Q92731 whole entry, looked up): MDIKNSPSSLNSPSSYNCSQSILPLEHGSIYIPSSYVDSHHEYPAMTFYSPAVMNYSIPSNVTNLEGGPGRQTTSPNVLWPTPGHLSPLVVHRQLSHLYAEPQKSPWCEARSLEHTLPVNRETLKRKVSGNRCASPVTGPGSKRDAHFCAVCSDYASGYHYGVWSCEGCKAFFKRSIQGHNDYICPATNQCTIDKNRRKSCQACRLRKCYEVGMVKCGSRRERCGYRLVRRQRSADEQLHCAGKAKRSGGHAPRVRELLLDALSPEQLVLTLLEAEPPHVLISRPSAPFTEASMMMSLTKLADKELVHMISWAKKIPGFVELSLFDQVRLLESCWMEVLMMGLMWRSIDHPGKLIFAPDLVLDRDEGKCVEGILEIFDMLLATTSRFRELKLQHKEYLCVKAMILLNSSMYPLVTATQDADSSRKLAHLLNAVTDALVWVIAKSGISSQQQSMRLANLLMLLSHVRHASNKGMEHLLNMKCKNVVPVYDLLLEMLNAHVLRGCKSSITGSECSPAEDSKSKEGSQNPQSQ
Outline: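 Antagonist mode: compounds added to beta-lactamase reporter HEK293T ER-beta-UAS cells stimulated with E2 (1nM final), 16 hr at 37C. LiveBLAzer B/G FRET substrate, 2 hours room temperature, fluorescence read-out.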

[2] = qHTS assay to identify small molecule agonists of the androgen receptor (AR) signaling pathway in the presence of an antagonist - cell viability counter screen (AID 1259379); also: nearly all actives have a fitted effect of over 25% in size; also: potency is read from the fitted curve at half-maximal effect
Outline: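 Fluorescence from CellTiter-Fluor, added after 15 hr and read 1 hr later, gave cell viability. Cells were MDA-kb2 exposed to compounds (15 concentrations) in the presence of 3.0uM nilutamide at 37C, 0% CO2.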

[3] = qHTS assay to identify small molecule agonists of the estrogen receptor beta (ER-beta) signaling pathway - cell viability counter screen (AID 1259380); also: nearly all actives have a fitted effect of over 30% in size; also: potency is read from the fitted curve at half-maximal effect
Outline: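 Same-well viability counter screen. Cells: ER-beta-UAS-bla HEK293T, plated 6 hr before compound, in 2% charcoal-stripped FBS. Compound exposure 16 hr, 37C; viability by CellTiter-Glo luminescence after 30 min at room temperature.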

[4] = qHTS assay to identify small molecule antagonists of the estrogen receptor beta (ER-beta) signaling pathway - cell viability counter screen (AID 1259382); also: nearly all actives have a fitted effect of over 55% in size; also: potency is read from the fitted curve at half-maximal effect
Outline: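 Following a 6 hr plating period, HEK293T cells carrying a UAS-driven beta-lactamase reporter under ER-beta control received compounds and 1nM E2 (final). After 16 hr at 37C and 2 hr substrate loading, CellTiter-Glo luminescence indicated viability.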

[5] = target: Estrogen receptor (Homo sapiens) (UniProt P03372); experiment: qHTS assay to identify small molecule agonists of the estrogen receptor alpha (ER-alpha) signaling pathway in the presence of an antagonist (AID 1259383; calls by dose curve; also: top concentration of the series differs between compounds; nearly all actives have a fitted effect of over 15% in size)
Estrogen receptor (Homo sapiens), sequence (P03372 whole entry, looked up): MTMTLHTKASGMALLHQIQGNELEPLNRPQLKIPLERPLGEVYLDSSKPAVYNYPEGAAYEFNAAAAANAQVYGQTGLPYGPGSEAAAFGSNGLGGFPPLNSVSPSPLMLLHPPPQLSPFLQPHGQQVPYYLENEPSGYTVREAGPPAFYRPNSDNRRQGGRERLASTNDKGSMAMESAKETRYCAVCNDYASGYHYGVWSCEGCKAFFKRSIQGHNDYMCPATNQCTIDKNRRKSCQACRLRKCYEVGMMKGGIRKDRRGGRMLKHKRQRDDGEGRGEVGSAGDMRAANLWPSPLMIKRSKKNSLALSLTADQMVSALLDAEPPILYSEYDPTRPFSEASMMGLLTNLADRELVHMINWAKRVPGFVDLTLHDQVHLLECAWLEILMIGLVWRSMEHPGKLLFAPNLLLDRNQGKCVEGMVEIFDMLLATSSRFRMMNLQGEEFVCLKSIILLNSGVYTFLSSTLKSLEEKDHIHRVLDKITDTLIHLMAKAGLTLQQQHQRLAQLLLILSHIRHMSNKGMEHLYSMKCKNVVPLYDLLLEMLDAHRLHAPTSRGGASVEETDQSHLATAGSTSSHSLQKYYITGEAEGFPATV
Outline: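 Cells are hormone-deprived for 5 days (charcoal-stripped FBS, no phenol red), plated for 24hr, spiked with 10.0nM ICI-182,780, then dosed at 15 concentrations. After 22hr at 37C, ONE-Glo luminescence reports ERE-luciferase activity.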

[6] = qHTS assay to identify small molecule agonists or antagonists of the thyroid stimulating hormone receptor (TSHR) signaling pathway - wild type cell line counter screen (AID 1259384; calls by dose curve)
Outline: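 Counter screen in untransfected Hek293: compounds (15-point titration, triplicate) plus phosphodiesterase inhibitor Ro20-1724 added after 18 h plating; 30 min RT. Intracellular cAMP via competitive d2/cryptate immunoassay, 1 h incubation.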

[7] = target: Thyrotropin receptor (Homo sapiens) (UniProt P16473); experiment: qHTS assay to identify small molecule antagonists of the thyroid stimulating hormone receptor (TSHR) signaling pathway (AID 1259385; calls by dose curve; also: nearly all actives have a fitted effect of over 20% in size; also: potency is read from the fitted curve at half-maximal effect)
Thyrotropin receptor (Homo sapiens), sequence (P16473 whole entry, looked up): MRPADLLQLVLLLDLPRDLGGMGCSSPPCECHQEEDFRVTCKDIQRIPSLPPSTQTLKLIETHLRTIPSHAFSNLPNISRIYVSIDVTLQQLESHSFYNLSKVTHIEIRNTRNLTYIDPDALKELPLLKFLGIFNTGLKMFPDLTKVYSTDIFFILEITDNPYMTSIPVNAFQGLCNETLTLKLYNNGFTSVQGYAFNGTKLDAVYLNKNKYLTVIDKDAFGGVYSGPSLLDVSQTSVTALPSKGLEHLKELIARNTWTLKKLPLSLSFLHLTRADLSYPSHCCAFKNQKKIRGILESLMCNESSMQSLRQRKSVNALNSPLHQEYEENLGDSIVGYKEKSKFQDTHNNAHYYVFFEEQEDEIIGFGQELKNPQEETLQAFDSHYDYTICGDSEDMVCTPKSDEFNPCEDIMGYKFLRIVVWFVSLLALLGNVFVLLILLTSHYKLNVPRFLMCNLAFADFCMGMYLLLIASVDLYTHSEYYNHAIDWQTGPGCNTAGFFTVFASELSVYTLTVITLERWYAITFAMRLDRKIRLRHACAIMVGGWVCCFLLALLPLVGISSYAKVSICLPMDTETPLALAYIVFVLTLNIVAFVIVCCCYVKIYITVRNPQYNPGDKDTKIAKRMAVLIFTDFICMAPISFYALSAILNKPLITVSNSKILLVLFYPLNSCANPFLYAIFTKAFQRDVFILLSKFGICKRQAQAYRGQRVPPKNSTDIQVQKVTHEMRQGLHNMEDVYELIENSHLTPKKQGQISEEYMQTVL
Outline: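 Antagonist mode: compound-treated TSHR-expressing HEK293 cells were stimulated with 1.5 ng/mL TSH (final) in presence of Ro20-1724 for 30 min at RT. HTRF cAMP detection after 1 h; each compound tested at 15 concentrations, triplicate.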

[8] = qHTS assay to identify small molecule agonists of the estrogen receptor alpha (ER-alpha) signaling pathway in the presence of an antagonist - cell viability counter screen (AID 1259386);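 also: cells exposed to compounds for 22 h at 37 °C before the viability read; nearly all actives have a fitted effect of over 30% in size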; also: potency is read from the fitted curve at half-maximal effect
Outline: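 Cells are starved of estrogens for 5 days in charcoal-stripped serum, seeded for 24hr and co-treated with ICI-182,780 (10.0nM final) and test compounds. After 22hr at 37C, viability is read as CellTiter-Fluor fluorescence.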

[9] = target: Progesterone receptor (Homo sapiens) (UniProt P06401); experiment: qHTS assay to identify small molecule agonists of the progesterone receptor (PR) signaling pathway (AID 1346784; calls by dose curve; also: nearly all actives have a fitted effect of over 30% in size)
Progesterone receptor (Homo sapiens), sequence (P06401 whole entry, looked up): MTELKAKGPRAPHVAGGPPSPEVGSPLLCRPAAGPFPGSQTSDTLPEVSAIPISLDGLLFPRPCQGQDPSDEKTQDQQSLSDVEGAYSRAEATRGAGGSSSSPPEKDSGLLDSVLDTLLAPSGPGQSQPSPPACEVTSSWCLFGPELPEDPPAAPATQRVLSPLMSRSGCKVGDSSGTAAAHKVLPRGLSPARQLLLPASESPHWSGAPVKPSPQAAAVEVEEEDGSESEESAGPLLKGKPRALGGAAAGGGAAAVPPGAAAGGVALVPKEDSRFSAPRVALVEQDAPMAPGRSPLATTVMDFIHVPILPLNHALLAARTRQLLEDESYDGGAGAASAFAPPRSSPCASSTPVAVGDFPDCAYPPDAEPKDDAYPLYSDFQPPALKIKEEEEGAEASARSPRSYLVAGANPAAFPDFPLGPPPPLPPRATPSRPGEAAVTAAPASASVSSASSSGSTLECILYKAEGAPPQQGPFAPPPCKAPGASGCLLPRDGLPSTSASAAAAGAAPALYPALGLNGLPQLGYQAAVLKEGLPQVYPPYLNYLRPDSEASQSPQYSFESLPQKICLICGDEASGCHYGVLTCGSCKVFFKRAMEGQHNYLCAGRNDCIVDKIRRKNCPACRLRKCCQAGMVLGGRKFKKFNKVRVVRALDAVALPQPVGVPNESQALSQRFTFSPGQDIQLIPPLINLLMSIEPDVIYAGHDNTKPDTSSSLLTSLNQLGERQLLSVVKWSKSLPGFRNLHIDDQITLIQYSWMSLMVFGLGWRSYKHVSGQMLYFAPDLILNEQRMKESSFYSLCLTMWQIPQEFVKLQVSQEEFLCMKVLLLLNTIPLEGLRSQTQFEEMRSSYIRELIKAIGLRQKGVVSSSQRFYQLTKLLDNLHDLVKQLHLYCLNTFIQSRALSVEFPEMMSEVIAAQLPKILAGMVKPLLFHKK
Outline: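 Reporter assay, GripTite PR-UAS-bla HEK 293T cells: 16 hr exposure to DMSO-dissolved compounds at 37C, 5% CO2, in steroid-depleted (2% charcoal-stripped FBS) medium; beta-lactamase measured by FRET fluorescence.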

[10] = target: Progesterone receptor (Homo sapiens) (UniProt P06401); experiment: qHTS assay to identify small molecule antagonists of the progesterone receptor (PR) signaling pathway (AID 1346795; active = well fitted inhibition curve with a large enough effect in the signal ratio in the repeat runs, not every such curve was filed as active; the % refers to the signal ratio; also: potency is read from the fitted curve at half-maximal effect)
Outline: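 Stimulus R5020 at 1 nM final; cells HEK293T PR-UAS-bla; medium with 2% charcoal-stripped FBS; compound exposure 16 hr at 37C, 5% CO2; detection by FRET beta-lactamase substrate, 2 hr, room temperature.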

[11] = qHTS assay to identify small molecule antagonists of the progesterone receptor (PR) signaling pathway - cell viability counter screen (AID 1346798); also: nearly all actives have a fitted effect of over 50% in size; also: potency is read from the fitted curve at half-maximal effect
Outline: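 In the same plates used for the beta-lactamase readout, cell viability of compound- and R5020-treated PR-UAS-bla HEK293T cells (16 hr, 37C) was assessed by CellTiter-Glo luminescence.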

[12] = qHTS assay to identify small molecule agonists of the progesterone receptor (PR) signaling pathway - cell viability counter screen (AID 1346799; calls by dose curve; also: nearly all actives have a fitted effect of over 45% in size; also: potency is read from the fitted curve at half-maximal effect)
Outline: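 Multiplexed viability read: CellTiter-Glo luminescence, 30 min RT, following LiveBLAzer FRET measurement on PR-UAS-bla HEK293T cells exposed to compounds 16 hr.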

[13] = qHTS assay to identify small molecule antagonists of the TGF-beta/Smad signaling pathway - cell viability counter screen (AID 1346824); also: nearly all actives have a fitted effect of over 50% in size
Outline: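 Cytotoxicity counter-screen run in the same wells as the beta-lactamase Smad reporter read: CellTiter-Glo luminescence after 30 min at room temperature. HEK 293T SBE-bla cells had 5 hr compound exposure at 37 C with TGF-beta1 (0.25 ng/mL stock).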

[14] = qHTS assay to identify small molecule agonists of the TGF-beta/Smad signaling pathway - cell viability counter screen (AID 1346829); also: top concentration of the series differs between compounds; nearly all actives have a fitted effect of over 45% in size
Outline: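 After overnight seating at 37 C and 5% CO2, reporter cells got compounds for 5 hr and FRET substrate for 2 hr; cell viability then came from CellTiter-Glo luminescence.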

[15] = qHTS assay to identify small molecule agonists of the TGF-beta/Smad signaling pathway (AID 1346859; active = well fitted activation curve with a large enough effect in the signal ratio in the repeat runs, not every such curve was filed as active; the % refers to the signal ratio; also: series mostly up to about 77 µM)
Outline: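 Screening used HEK 293T SBE-bla cells at 4,000/well. Test agents: 5 hr, 37 C. Detection: FRET substrate, 2 hr RT, then excitation 405 nm with emissions at 460 and 530 nm.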

[16] = target: Thyrotropin-releasing hormone receptor (Homo sapiens) (UniProt P34981); experiment: qHTS assay to identify small molecule antagonists of the thyrotropin-releasing hormone receptor (TRHR) signaling pathway (AID 1346877; active = well fitted inhibition curve with a large enough effect in the repeat runs, not every such curve was filed as active; also: series mostly up to about 51 µM)
Thyrotropin-releasing hormone receptor (Homo sapiens), sequence (P34981 whole entry, looked up): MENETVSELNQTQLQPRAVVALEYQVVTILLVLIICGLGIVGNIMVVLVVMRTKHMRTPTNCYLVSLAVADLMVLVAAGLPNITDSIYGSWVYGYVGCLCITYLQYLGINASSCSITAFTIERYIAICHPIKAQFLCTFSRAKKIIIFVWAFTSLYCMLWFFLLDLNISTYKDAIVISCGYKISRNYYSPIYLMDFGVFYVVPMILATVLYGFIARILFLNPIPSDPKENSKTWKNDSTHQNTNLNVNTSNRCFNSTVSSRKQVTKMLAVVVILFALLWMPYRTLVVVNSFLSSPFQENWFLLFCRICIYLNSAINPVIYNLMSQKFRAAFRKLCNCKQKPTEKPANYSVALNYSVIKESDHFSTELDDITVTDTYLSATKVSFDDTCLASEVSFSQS
Outline: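 Cells (TRHR-HEK293) are plated and kept 18 h at 37 °C/5% CO2. A calcium-sensitive dye is added for 2 h, compound follows for 5 min at room temperature, and TRH is then given at 1 nM final.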

[17] = target: Thyrotropin-releasing hormone receptor (Homo sapiens) (UniProt P34981); experiment: qHTS assay to identify small molecule agonists of the thyrotropin-releasing hormone receptor (TRHR) signaling pathway (AID 1346891; calls by dose curve; also: series mostly up to about 58 µM)
Outline: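 Readout was intracellular calcium fluorescence in TRHR-Hek293 cells. Cells were incubated 18 h, dye-loaded 2 h at 37 °C, and treated with compound in agonist mode.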

[18] = Human pregnane X receptor (PXR) small molecule agonists, qHTS cell viability counter screen (AID 1346977); also: nearly all actives have a fitted effect of over 50% in size; also: potency is read from the fitted curve at half-maximal effect
Outline: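 In each well, the PXR reporter HepG2 line was checked for viability: CellTiter-Fluor reagent added 23hr post-dosing, fluorescence read after 1hr incubation at 37C.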

[19] = Caspase-3/7 induction in HepG2 cells by small molecules, qHTS assay (AID 1346978); also: nearly all actives have a fitted effect of over 15% in size
Outline: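 Caspase-3/7 induction was measured by Caspase-Glo 3/7 luminescence (30 min, room temperature) after a 17 hr compound exposure of wild-type HepG2 cells seeded at 2,000 per well and pre-incubated 5 hr.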

[20] = target: Androgen receptor (Homo sapiens) (UniProt P10275); experiment: qHTS assay to identify small molecule agonists of the androgen receptor (AR) signaling pathway in the presence of an antagonist (AID 1259381; calls by dose curve; also: nearly all actives have a fitted effect of over 15% in size)
Androgen receptor (Homo sapiens), sequence (P10275 whole entry, looked up): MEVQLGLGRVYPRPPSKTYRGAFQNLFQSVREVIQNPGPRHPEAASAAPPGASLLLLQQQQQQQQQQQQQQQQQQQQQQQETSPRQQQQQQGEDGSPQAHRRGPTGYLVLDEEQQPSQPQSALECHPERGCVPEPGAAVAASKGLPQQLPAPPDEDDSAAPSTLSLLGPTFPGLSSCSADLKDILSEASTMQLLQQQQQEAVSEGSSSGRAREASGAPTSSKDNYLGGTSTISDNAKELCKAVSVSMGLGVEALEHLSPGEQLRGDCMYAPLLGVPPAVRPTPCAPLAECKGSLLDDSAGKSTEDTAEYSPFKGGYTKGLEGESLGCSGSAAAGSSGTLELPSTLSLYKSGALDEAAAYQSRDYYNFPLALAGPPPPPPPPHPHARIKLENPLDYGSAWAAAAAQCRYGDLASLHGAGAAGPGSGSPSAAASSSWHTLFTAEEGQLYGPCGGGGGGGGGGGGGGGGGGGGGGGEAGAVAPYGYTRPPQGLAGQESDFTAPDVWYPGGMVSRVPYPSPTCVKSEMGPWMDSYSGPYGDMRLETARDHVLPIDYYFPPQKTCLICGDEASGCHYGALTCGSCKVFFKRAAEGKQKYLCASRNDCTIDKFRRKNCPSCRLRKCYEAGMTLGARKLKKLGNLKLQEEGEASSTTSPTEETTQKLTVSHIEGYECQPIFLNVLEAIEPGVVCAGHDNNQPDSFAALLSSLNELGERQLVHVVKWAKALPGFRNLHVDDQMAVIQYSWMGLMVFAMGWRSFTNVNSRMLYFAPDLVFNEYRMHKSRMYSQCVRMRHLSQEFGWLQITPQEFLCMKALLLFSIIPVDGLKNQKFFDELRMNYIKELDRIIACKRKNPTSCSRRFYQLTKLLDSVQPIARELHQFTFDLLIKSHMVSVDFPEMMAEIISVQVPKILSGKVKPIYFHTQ
Outline: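 Cells are MDA-kb2 (human breast carcinoma, MMTV-luc, AR/GR responsive). Nilutamide is present at 3.0uM final throughout; compounds are added at 15 concentrations and incubated 16hr at 37C before ONE-Glo luminescence detection.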

| SMILES | Potency [1] | Potency [2] | Potency [3] | Potency [4] | Potency [5] | outcome [6] | Potency [7] | Potency [8] | outcome [9] | Potency [10] | Potency [11] | Potency [12] | Potency [13] | Potency [14] | Potency [15] | Potency [16] | Potency [17] | Potency [18] | Potency [19] | Potency [20] |
| --- | --- | --- | --- | --- | --- | --- | --- | --- | --- | --- | --- | --- | --- | --- | --- | --- | --- | --- | --- | --- |
| Cc1cncc(C)c1 | inactive | inactive | inactive | inactive | inactive | inactive | inactive | inactive | inactive | inactive | inactive | inactive | inactive | inactive | inactive | inactive | inactive | inactive | inactive | – |
| CCOC(OCC)C(=O)c1ccccc1 | inactive | inactive | inactive | inactive | inactive | – | – | inactive | inactive | inactive | inactive | inactive | inactive | inactive | inactive | – | inactive | inactive | inactive | inactive |
| CC(NCCC(c1ccccc1)c1ccccc1)c1ccccc1 (configuration not stated) | 26.6 µM (active) | 23.7 µM (active) | 18.8 µM (active) | 18.8 µM (active) | – | inactive | 29.8 µM (active) | – | inactive | 29.8 µM (active) | 21.1 µM (active) | – | – | – | inactive | inactive | inactive | 26.6 µM (active) | – | inactive |
| Cc1oc(-c2ccccc2)nc1CCOc1ccc(C[C@H](Nc2ccccc2C(=O)c2ccccc2)C(=O)O)cc1 | 27.3 µM (active) | 54.5 µM (active) | 27.3 µM (active) | 24.3 µM (active) | inactive | inactive | inactive | 48.6 µM (active) | – | – | – | 27.3 µM (active) | inactive | inactive | – | – | inactive | 54.5 µM (active) | – | inactive |
| CC(C)(c1cc(Br)c(OCCO)c(Br)c1)c1cc(Br)c(OCCO)c(Br)c1 | 4.75 µM (active) | 47.5 µM (active) | 42.3 µM (active) | 53.3 µM (active) | inactive | – | – | – | – | 5.33 µM (active) | 29.9 µM (active) | 33.6 µM (active) | inactive | inactive | inactive | – | – | – | – | inactive |
| CC(=O)c1ccccc1N | inactive | inactive | inactive | inactive | inactive | inactive | inactive | inactive | inactive | inactive | inactive | inactive | inactive | inactive | inactive | inactive | inactive | inactive | inactive | – |
| COc1nccnc1CC(C)C | inactive | inactive | inactive | inactive | inactive | inactive | inactive | inactive | – | – | inactive | inactive | inactive | inactive | inactive | inactive | inactive | inactive | inactive | inactive |
| O=S(=O)(O)CCCN1CCOCC1 | inactive | inactive | inactive | inactive | inactive | inactive | inactive | inactive | inactive | inactive | inactive | inactive | inactive | inactive | inactive | inactive | inactive | inactive | inactive | – |
